Data reported in PubChem BioAssay (NCATS).
Inconclusive results are not listed. Active and inactive are the calls of the source. Unless noted, the call rests on the fitted dose curve; in most records, active means well fitted curve in the direction sought with a large enough effect; inconclusive means small, poorly fitted or top-dose-only effect, or another doubt; inactive means no such curve, though single readings can be large; an effect the other way counts as inactive or inconclusive.

Experiments:
[1] = biological target: Beta-2 adrenergic receptor (Homo sapiens) (UniProt P07550); experiment: qHTS validation assay of beta-arrestin-biased ligands of beta2-adrenergic receptor (AID 485366); further: 0% is about no effect
Outline: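 qHTS, Tango cells, 1500 cells/well, DMEM + 1% FBS. Cpd 18 hr at 37 degrees C. Luciferin/ATP/CoA detection mix, 15 min RT, luminescence read. %Activity from corrected signal; CRC fit, curve class.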

[2] = Quantitative high throughput screen for delayed death inhibitors of the malarial parasite plastid, 96 hour incubation (AID 488745); further: nearly all actives have a fitted effect of over 70% in size; further: potency means the concentration at half of the fitted maximal effect
Outline: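 Decreased firefly luciferase luminescence indicates inhibited growth of reporter-integrated P. falciparum after two generations (96 h, 37 C, 5% CO2). Infected erythrocytes at 0.1% parasitemia, 2% hematocrit, in Albumax-supplemented RPMI 1640.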

[3] = biological target: Thioredoxin reductase 1, cytoplasmic (Rattus norvegicus) (UniProt O89049); experiment: qHTS Assay for Substrates of Mammalian Selenoprotein Thioredoxin Reductase 1 (TrxR1) (AID 488772);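 further: series mostly up to about 57 µM; 0% is about no effect; a drop in NADPH fluorescence below the no-compound background marks a TrxR1 substrate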
Outline: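 In this dual-purpose format, potential substrates are identified from the first fluorescence read after selenite addition, not from the 8-minute delta. Rat enzyme is preincubated with NADPH and then with compound at ~22 deg C.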

[4] = biological target: Thioredoxin reductase 1, cytoplasmic (Rattus norvegicus) (UniProt O89049); experiment: qHTS Assay for Inhibitors of Mammalian Selenoprotein Thioredoxin Reductase 1 (TrxR1) (AID 488773); details: Potency: inhibition; further: nearly all actives have a fitted effect of over 40% in size; further: potency means the concentration at half of the fitted maximal effect
Outline: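 Inhibition is scored from the loss of NADPH fluorescence between first and last reads of an 8-min kinetic run. Selenite (400 uM) was the substrate, added after 15 min compound preincubation at room temperature.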

[5] = biological target: Flap endonuclease 1 (Homo sapiens) (UniProt P39748); experiment: qHTS Validation Assay for the Inhibitors of Human Flap endonuclease 1 (FEN1) (AID 488816); further: potency means the concentration at half of the fitted maximal effect
Outline: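 Steps: add FEN1 (10 nM reagent) or buffer only; pin compounds; hold 15 min at room temperature; start with substrate, 50 nM final; read at 0 and 15 min; correct, normalize and fit a four-parameter Hill curve.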

[6] = biological target: M-phase phosphoprotein 8 (Homo sapiens) (UniProt Q99549); experiment: qHTS Validation Assay for Inhibitors for MPP8 Chromodomain Interactions with Methylated Histone Tails (AID 488949);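 further: AlphaScreen signal from MPP8 chromodomain bound to biotinylated H3K9me3 peptide; top concentration of the series differs between compounds; on the % scale 0 is the no-effect control and ±100 the full control effect; nearly all actives have a fitted effect of over 55% in size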
Outline: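 Disruption of the preformed MPP8–trimethyl-H3K9 peptide complex (both 50 nM, 30 min, RT) is measured after 30 min compound exposure, using AlphaScreen proximity beads; aurintricarboxylic acid titration serves as plate control.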

[7] = biological target: Chromobox protein homolog 1 (Homo sapiens) (UniProt P83916); experiment: qHTS Validation Assay for Inhibitors of HP1-beta Chromodomain Interactions with Methylated Histone Tails (AID 488953); further: nearly all actives have a fitted effect of over 50% in size; further: potency means the concentration at half of the fitted maximal effect
Outline: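 AlphaScreen proximity signal from streptavidin donor and nickel chelate acceptor beads (final 10 ug/mL) after 30 min dark incubation. Compounds had 30 min at room temperature with preformed complex of 50 nM HP1-beta and 50 nM b-H3(1-18)K9me3 in PBS pH 7.4 with 0.01% Tween-20.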

[8] = biological target: Methanococcus maripaludis chaperonin (MmCpn) (UniProt Q6LX38); experiment: High-Throughput Screening for Modulators of Cytosolic Chaperonin Activity: MmCpn Primary Screen (AID 488978);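 further: 50 nM MmCpn enzyme hydrolysing 30 µM ATP at 37 °C; 0% is about no effect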
Outline: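 Measures ATPase turnover of the M. maripaludis chaperonin (50 nM final) against 30 uM ATP over 10 min at 37C, with compound added 5 min beforehand at room temperature. ADP is quantified by HTRF immunodetection.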

[9] = biological target: Transient receptor potential cation channel subfamily V member 1 (Homo sapiens) (UniProt Q8NER1); experiment: HTS Assay for Compounds that Act as Enhancers of the Vanilloid Receptor 1 (AID 488979); further: 0% is about no effect
Outline: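 TRPV1-expressing cells loaded with Fluo-8 calcium dye; compounds added and calcium influx read kinetically for 3 min (agonist phase), then capsaicin at EC20 added and read 2 min more for enhancement. Fluorescence ex 480/em 520 nm.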

[10] = biological target: Thyrotropin receptor (Homo sapiens) (UniProt P16473); experiment: qHTS Assay for Antagonists of the Thyroid Stimulating Hormone Receptor (AID 488980); further: series mostly up to about 58 µM; 0% is about no effect
Outline: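 Cells expressing human TSHR (HEK293) are dispensed in HBSS/HEPES containing 70 uM RO 20-1724, compound is added, then TSH at EC80 (4 nM final). Antibody in lysis buffer follows, 30 minutes at room temperature before HTRF detection.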

[11] = biological target: D(1A) dopamine receptor (Homo sapiens) (UniProt P21728); experiment: HTS Assay for Allosteric Agonists of the Human D1 Dopamine Receptor: Primary Screen for Agonists (AID 488981); further: 0% is about no effect
Outline: (§1)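 Tetracycline-induced HEK293 T-REx cells force-coupled to calcium signalling were incubated overnight at 30 C and dye-loaded at room temperature. Calcium flux over 180 s after compound addition flagged agonists; a further 180 s read after EC20 dopamine flagged potentiators.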

[12] = biological target: D(1A) dopamine receptor (Homo sapiens) (UniProt P21728); experiment: HTS Assay for Allosteric Agonists of the Human D1 Dopamine Receptor: Primary Screen for Potentiators (AID 488982); further: 0% is about no effect
Outline: as §1

[13] = biological target: D(1A) dopamine receptor (Homo sapiens) (UniProt P21728); experiment: HTS Assay for Allosteric Agonists of the Human D1 Dopamine Receptor: Primary Screen for Antagonists (AID 488983);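 further: calcium flux response to an EC80 dopamine challenge measured with no-wash dye; on the % scale 0 is the no-effect control and ±100 the full control effect; nearly all actives have a fitted effect of over 65% in size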
Outline: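 Calcium-flux read-out in inducible HEK293 T-REx cells expressing D1, dye-loaded 30–90 min at room temperature. Kinetic reads: 180 s after compound (agonist phase), then 180 s after an EC80 dopamine challenge.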

[14] = biological target: ATP-dependent 6-phosphofructokinase (Trypanosoma brucei brucei) (UniProt O15648); experiment: qHTS Assay to Find Inhibitors of T. brucei phosphofructokinase: hit validation (AID 492961);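 further: luminescence reports ADP formed as PFK phosphorylates fructose-6-phosphate with ATP; series mostly up to about 51 µM; on the % scale 0 is the no-effect control and ±100 the full control effect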
Outline: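 Reaction: 0.1 M triethanolamine pH 8.0, 5 mM MgCl2, F6P 0.5 mM, ATP 0.1 mM, PFK 1.25 nM, 45 min RT. Read-out: ADP-Glo luminescence. Analysis: concentration-response fits, classed by r2 and efficacy.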

[15] = Validation screen for small molecules that induce genotoxicity in human embryonic kidney (HEK293T) cells expressing luciferase-tagged ELG1 (AID 493106); further: 0% is about no effect
Outline: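 ELG1-luciferase reporter readout (ONE-Glo, 30 min, room temperature) after 16 hr compound treatment at 37 °C of HEK293T cells at 2,000 per well. Rising luminescence flags genotoxic stress.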

[16] = biological target: ATPase family AAA domain-containing protein 5 (Homo sapiens) (UniProt Q96QE3); experiment: Validation screen for small molecules that inhibit ELG1-dependent DNA repair in human embryonic kidney (HEK293T) cells expressing luciferase-tagged ELG1 (AID 493107);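 further: series mostly up to about 46 µM; on the % scale 0 is the no-effect control and ±100 the full control effect; inhibitors lower the ELG1-luciferase luminescence signal; nearly all actives have a fitted effect of over 70% in size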
Outline: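 Luciferase read-out, ONE-Glo, 30 min at room temperature, follows 16 h co-exposure at 37 C of compound and the DNA-damaging agent 5-fluorouridine. Cells: HEK293T with ELG1-luciferase fusion, 2,000 per well, DMSO as vehicle.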

[17] = biological target: Thyrotropin-releasing hormone receptor (Homo sapiens) (UniProt P34981); experiment: qHTS for Small Molecule Agonists and Allosteric Enhancers of Human TRH Receptor: Validation Screen for Agonists (AID 493127;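 active means calcium activation more than 3 SD above the typical response in the agonist read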;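 further: intracellular calcium rise by fluo-8 fluorescence before TRH EC20 addition; 0% is about no effect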); details: TRH receptor agonist cell assay; at 2 µM; stronger effect = higher value
Outline: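 Compound-evoked intracellular calcium release in fluo-8-loaded TRHR cells, read kinetically on FDSS (Ex 480/Em 530, 1 s/cycle) after 23 nL pintool transfer. Agonist phase preceded 10 nM TRH EC20 addition.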

[18] = biological target: ATP-dependent 6-phosphofructokinase (Trypanosoma brucei brucei) (UniProt O15648); experiment: qHTS Validation Assay to Find Inhibitors of T. brucei phosphofructokinase (AID 485368)
Outline: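 Luminescent ADP detection measures PFK turnover of fructose-6-phosphate (0.5 mM) with ATP (0.1 mM) at pH 8.0. Reaction runs 45 min at room temperature with 1.25 nM enzyme; inhibitors tested as titrations up to 57 uM.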

[19] = Nrf2 qHTS screen for inhibitors: Validation (AID 493153; active means well fitted inhibition curve with a large enough effect in the main read-out, with a control signal flat, not every such curve was filed as active; further: potency means the concentration at half of the fitted maximal effect); details: Potency: luciferase luminescence; viability change: measured here: cytotoxicity max response
Outline: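 Concentration-response on A549 ARE_Fluc reporter cells exposed 18-24 h at 37 C, 5% CO2. Cytotoxicity read first by CellTiter-Fluor fluorescence (Ex 405/Em 525), then Nrf2 inhibition by BugLite luminescence after 15 min.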

[20] = Quantitative high throughput screen for delayed death inhibitors of the malarial parasite plastid, 48 hour incubation (AID 488752); further: nearly all actives have a fitted effect of over 65% in size; further: potency means the concentration at half of the fitted maximal effect
Outline: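 One-generation (48 h) growth assay: a decrease in luciferase signal from an integrated reporter in P. falciparum-infected red cells (0.1% parasitemia, 2% hematocrit) after compound exposure at 37 C indicates parasite inhibition.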

Sequence of Thyrotropin-releasing hormone receptor (Homo sapiens) (P34981 whole entry, looked up): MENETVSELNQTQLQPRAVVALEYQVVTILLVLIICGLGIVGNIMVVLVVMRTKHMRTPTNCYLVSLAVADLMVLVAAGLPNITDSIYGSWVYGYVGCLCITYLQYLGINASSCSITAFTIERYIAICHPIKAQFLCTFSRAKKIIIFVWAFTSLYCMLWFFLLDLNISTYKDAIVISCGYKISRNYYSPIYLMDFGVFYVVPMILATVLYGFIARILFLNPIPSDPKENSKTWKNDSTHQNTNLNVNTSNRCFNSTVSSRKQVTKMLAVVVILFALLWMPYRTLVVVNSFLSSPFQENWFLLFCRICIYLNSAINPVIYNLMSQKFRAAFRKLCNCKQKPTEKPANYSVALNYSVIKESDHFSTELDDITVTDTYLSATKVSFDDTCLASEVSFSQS
Sequence of M-phase phosphoprotein 8 (Homo sapiens) (Q99549 whole entry, looked up): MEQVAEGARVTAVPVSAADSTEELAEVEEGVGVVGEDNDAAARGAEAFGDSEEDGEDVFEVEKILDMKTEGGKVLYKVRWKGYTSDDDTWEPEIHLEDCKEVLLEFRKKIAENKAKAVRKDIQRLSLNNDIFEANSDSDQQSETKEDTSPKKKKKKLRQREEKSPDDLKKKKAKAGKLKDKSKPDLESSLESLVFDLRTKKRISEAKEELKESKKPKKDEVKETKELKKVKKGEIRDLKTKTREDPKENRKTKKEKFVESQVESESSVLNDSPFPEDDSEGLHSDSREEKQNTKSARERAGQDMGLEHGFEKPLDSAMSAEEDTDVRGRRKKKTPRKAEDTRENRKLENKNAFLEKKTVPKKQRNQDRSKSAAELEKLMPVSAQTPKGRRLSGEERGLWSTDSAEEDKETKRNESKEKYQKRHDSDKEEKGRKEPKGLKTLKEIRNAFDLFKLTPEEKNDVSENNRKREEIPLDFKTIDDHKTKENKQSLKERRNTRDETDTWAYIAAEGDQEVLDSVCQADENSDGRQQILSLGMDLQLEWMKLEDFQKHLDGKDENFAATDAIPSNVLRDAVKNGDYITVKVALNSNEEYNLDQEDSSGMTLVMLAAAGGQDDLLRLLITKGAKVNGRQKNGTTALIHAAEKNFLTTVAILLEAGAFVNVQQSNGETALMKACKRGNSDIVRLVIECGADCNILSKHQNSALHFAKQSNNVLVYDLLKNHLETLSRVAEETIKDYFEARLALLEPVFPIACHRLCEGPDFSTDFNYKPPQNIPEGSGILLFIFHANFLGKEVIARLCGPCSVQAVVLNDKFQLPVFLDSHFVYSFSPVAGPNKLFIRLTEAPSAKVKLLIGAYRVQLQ
Sequence of Methanococcus maripaludis chaperonin (MmCpn) (Q6LX38 1-543): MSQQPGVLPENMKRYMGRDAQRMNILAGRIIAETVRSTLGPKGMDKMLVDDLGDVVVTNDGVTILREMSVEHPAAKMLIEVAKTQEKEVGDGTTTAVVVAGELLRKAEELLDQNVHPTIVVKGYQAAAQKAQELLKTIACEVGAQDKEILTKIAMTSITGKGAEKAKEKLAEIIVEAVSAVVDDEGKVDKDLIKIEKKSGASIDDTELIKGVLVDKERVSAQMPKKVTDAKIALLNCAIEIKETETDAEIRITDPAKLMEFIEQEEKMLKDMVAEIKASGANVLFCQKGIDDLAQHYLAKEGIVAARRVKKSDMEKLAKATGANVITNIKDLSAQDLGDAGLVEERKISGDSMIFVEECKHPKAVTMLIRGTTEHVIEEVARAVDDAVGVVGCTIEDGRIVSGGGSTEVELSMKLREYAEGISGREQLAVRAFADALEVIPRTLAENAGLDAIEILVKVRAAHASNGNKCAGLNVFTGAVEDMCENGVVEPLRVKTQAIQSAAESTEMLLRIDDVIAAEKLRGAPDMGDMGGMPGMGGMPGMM
Sequence of Beta-2 adrenergic receptor (Homo sapiens) (P07550 whole entry, looked up): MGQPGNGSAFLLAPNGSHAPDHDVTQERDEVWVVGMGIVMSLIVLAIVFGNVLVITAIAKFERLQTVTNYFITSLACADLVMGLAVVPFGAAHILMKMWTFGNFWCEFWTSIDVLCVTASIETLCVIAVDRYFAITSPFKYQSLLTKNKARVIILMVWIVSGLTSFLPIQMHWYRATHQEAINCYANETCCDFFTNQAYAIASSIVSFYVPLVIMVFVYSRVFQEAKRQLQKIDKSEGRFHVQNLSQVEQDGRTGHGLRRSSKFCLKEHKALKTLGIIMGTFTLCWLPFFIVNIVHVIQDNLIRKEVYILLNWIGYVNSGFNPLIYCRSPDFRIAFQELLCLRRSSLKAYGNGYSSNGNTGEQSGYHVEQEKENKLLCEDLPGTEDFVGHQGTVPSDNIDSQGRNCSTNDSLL
Sequence of ATPase family AAA domain-containing protein 5 (Homo sapiens) (Q96QE3 whole entry, looked up, the tested form may be a part): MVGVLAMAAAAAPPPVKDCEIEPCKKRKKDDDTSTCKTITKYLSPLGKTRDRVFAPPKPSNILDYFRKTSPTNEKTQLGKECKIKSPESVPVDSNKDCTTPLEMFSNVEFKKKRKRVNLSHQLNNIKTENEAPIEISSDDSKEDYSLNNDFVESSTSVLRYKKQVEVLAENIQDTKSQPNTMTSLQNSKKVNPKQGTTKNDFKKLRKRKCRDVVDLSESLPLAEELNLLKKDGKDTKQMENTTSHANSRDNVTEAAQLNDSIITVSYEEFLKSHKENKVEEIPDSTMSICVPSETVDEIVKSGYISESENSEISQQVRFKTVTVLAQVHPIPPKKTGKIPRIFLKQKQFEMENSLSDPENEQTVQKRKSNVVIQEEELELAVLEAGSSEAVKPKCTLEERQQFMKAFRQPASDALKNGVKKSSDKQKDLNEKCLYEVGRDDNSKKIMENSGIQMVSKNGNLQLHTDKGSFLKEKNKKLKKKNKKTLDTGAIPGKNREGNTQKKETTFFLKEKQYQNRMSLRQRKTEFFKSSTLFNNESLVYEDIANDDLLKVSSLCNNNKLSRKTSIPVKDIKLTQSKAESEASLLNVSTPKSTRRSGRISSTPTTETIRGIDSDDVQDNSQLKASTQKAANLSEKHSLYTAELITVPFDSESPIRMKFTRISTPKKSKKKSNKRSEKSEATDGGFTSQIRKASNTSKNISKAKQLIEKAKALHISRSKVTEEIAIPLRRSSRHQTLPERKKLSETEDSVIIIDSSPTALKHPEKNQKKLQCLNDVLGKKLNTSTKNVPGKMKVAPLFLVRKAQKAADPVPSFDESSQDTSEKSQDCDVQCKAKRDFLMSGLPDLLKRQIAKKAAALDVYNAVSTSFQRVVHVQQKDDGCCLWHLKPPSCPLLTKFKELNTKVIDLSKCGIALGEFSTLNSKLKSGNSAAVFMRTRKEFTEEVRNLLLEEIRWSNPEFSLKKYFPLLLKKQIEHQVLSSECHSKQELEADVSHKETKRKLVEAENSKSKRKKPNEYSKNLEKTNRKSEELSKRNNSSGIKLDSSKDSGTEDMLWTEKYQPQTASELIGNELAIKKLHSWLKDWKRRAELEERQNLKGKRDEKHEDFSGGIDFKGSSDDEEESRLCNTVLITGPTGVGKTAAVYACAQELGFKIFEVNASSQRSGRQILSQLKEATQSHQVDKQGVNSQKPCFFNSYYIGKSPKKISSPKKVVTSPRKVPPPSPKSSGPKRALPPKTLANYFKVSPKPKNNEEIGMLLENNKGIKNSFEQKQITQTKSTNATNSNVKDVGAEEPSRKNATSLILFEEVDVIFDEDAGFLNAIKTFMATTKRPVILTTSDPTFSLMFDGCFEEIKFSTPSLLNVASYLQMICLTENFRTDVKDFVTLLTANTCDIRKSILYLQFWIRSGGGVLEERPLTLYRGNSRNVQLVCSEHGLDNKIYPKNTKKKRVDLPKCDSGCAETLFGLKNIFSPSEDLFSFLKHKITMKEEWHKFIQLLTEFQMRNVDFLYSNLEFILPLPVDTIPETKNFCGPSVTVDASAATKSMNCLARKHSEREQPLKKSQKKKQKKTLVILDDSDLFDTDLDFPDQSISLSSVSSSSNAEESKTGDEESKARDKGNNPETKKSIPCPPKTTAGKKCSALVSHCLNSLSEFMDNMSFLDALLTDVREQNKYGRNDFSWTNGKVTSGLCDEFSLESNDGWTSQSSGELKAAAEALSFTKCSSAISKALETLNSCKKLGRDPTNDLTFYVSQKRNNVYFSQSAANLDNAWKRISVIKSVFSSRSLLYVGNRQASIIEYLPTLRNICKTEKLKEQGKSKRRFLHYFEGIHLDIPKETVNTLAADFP
Sequence of Thyrotropin receptor (Homo sapiens) (P16473 whole entry, looked up): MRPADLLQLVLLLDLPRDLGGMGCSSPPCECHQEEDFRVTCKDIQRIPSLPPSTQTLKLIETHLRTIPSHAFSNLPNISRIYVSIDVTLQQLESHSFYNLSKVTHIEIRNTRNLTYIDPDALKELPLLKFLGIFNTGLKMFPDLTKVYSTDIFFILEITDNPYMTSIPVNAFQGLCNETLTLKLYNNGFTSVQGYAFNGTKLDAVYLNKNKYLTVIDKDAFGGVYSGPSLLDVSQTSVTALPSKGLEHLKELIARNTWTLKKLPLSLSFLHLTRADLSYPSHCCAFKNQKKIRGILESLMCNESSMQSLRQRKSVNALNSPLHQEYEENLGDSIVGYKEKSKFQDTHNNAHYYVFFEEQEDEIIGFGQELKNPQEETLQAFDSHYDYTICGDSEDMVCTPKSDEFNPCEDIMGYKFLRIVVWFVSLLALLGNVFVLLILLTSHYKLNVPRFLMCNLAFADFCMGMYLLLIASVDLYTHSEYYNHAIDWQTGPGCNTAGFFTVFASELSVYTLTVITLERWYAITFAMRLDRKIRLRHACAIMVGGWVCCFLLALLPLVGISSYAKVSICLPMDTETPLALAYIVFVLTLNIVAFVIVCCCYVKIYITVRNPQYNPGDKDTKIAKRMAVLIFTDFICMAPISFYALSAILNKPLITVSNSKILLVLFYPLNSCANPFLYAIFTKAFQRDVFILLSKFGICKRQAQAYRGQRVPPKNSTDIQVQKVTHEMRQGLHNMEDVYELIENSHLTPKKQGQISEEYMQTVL
Sequence of Chromobox protein homolog 1 (Homo sapiens) (P83916 whole entry, looked up): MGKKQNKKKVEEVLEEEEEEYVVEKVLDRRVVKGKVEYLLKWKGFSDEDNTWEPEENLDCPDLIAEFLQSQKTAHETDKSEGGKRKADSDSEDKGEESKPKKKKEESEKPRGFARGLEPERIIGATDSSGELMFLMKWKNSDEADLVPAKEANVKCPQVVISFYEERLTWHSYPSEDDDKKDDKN

O=C1c2ccccc2-c2n[nH]c3cccc1c23
inactive: outcome [1] | outcome [3] | Potency [4] | Potency [5] | Potency [6] | Potency [7] | outcome [8] | outcome [9] | outcome [10] | outcome [11] | Potency [12] | Potency [13] | outcome [14] | Potency [15] | outcome [16] | activation [17] 0.75%
active: Potency [2] 4.65 µM

CCOC(=O)C(C)Oc1cccc2c(=O)n(CC(=O)Nc3ccc4c(c3)OCCO4)ccc12 (stereo unspecified)
inactive: outcome [1] | Potency [18] | outcome [3] | Potency [4] | Potency [5] | Potency [6] | Potency [7] | outcome [8] | outcome [11] | Potency [12] | Potency [13] | outcome [16] | Potency [19]
-3.9%: viability change [19]

CC(C)c1ccc2c(c1)c(SC(C)(C)C)c(CC(C)(C)C(=O)O)n2Cc1ccc(Cl)cc1
inactive: outcome [1] | Potency [18] | Potency [4] | Potency [6] | Potency [7] | outcome [8] | outcome [10] | outcome [11] | Potency [12] | Potency [13] | Potency [15] | outcome [16] | activation [17] 1.38%
active: Potency [2] 7.38 µM | Potency [20] 13.1 µM

Nc1nc(OCc2ccccc2)c2[nH]cnc2n1
inactive: outcome [1] | Potency [2] | Potency [20] | outcome [3] | Potency [4] | Potency [5] | Potency [6] | Potency [7] | outcome [8] | outcome [9] | outcome [10] | outcome [11] | Potency [12] | Potency [13] | outcome [16] | activation [17] -2.94% | Potency [19]
10.1%: viability change [19]

O=C1c2c(O)cc(O)cc2OC(c2ccc(O)c(O)c2)C1O (stereo unspecified)
inactive: outcome [1] | Potency [20] | outcome [3] | Potency [6] | outcome [8] | outcome [9] | outcome [10] | outcome [11] | Potency [13] | Potency [15] | outcome [16] | activation [17] 0%
active: Potency [4] 8.44 µM | Potency [5] 2.67 µM | Potency [7] 0.0084 µM

Nc1nc(N)c(N=O)c(OCC2CCCCC2)n1
inactive: outcome [1] | Potency [18] | outcome [3] | Potency [4] | Potency [5] | Potency [6] | outcome [8] | outcome [11] | Potency [12] | Potency [13] | outcome [16]

O=c1cc(N2CCOCC2)oc2c(-c3ccccc3)cccc12
inactive: outcome [1] | Potency [20] | outcome [3] | Potency [4] | Potency [5] | Potency [6] | outcome [8] | outcome [9] | outcome [10] | outcome [11] | Potency [12] | Potency [13] | Potency [15] | activation [17] -3.19%
active: Potency [7] 26.7 µM | Potency [19] 9.2 µM
-18.1%: viability change [19]

O=C(CCc1ccc(O)cc1)c1c(O)cc(O)cc1O
inactive: outcome [1] | Potency [18] | Potency [2] | Potency [20] | outcome [3] | Potency [5] | Potency [6] | Potency [7] | outcome [8] | outcome [9] | outcome [10] | outcome [11] | Potency [12] | Potency [13] | Potency [15] | activation [17] 1.75%

Nc1ccn([C@@H]2O[C@H](CO)[C@@H](O)C2O)c(=O)n1 (stereo partly specified)
inactive: outcome [1] | outcome [3] | Potency [4] | Potency [5] | Potency [6] | Potency [7] | outcome [8] | outcome [11] | Potency [12] | Potency [13] | outcome [14] | Potency [15] | outcome [16]

Cc1cc(O)c2c(c1)C(=O)c1cc(O)cc(O)c1C2=O
-15.1%: viability change [19]
inactive: outcome [1] | Potency [2] | Potency [20] | outcome [3] | outcome [8] | outcome [9] | outcome [10] | outcome [11] | Potency [12] | Potency [13] | Potency [15] | outcome [16] | activation [17] 10.2% | Potency [19]
